# Experimental data taken from PMC4336329 (PLoS ONE, 2015).
# About 14,000 (4.5%) of roughly 310,000 compounds showed an effect of 50% or more. The effect is printed as a negative number. Many of the other results were omitted from the sample, so strong results are more common in it than they were.
# Target: human ether-à-go-go-related gene (hERG) potassium channel (human, UniProt Q12809)
# Experiment: primary screen, population patch clamp on CHO cells stably expressing hERG; higher = less effect of the substance
# 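Note: peak tail current of the secondary pulse compared with the same well before compound.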
# Chain of human ether-à-go-go-related gene (hERG) potassium channel (Q12809 whole entry, looked up): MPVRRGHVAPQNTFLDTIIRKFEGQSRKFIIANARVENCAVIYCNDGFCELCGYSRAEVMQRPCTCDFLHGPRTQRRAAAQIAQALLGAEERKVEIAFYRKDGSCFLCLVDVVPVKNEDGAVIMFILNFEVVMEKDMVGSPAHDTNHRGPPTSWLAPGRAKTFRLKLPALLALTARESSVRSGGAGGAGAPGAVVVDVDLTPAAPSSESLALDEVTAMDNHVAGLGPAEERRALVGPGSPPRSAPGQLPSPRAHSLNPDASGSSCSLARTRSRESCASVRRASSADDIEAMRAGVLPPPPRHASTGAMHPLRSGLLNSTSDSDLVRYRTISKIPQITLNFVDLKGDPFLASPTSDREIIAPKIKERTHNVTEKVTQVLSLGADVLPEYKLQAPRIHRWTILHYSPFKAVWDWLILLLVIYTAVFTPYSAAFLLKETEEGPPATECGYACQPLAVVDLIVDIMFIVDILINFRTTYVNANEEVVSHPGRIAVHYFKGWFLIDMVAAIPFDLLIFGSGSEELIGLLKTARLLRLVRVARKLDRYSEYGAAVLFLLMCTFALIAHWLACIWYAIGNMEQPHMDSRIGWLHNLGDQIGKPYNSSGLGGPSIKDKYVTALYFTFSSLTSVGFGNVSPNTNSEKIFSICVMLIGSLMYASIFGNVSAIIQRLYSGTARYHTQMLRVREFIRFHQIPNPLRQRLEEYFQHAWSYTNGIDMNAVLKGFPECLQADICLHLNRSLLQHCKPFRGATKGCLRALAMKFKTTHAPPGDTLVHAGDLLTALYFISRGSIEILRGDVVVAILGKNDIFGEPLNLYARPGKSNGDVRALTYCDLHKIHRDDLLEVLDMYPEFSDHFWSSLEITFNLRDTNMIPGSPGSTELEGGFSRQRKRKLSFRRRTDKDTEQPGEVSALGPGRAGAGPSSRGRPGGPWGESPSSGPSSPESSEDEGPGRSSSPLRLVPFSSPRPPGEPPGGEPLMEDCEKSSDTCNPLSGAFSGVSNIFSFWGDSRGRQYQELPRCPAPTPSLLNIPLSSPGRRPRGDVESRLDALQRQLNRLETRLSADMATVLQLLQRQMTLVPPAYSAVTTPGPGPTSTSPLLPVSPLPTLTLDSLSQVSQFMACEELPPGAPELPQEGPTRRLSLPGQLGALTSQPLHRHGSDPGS
row,SMILES,"hERG current change (%, negative = inhibition) at 10uM"
1,COc1ccc(NC(=S)NN2C(C)CCCC2C)cc1 (stereo not drawn),16.6%
2,CCOc1ccc(C(=O)Nc2ccc(C(F)(F)F)n(C)c2=O)cc1,14.5%
3,NC(=O)c1cc(C(N)=O)nc(Cl)n1,16.1%
4,COc1ccc(-c2[nH]ncc2CN2CCN(C(=O)c3cccs3)CC2)c(F)c1,-21.5%
5,Cc1nn2c(NCCCn3ccnc3)cc(C(C)C)nc2c1-c1ccccc1,-23.5%
6,COc1ccc(C/C(C)=N/NC(=O)c2cc(C)oc2C)cc1,4.56%
7,CC1CCCCN1CCCNC(=O)c1cc(Br)c(Br)[nH]1 (stereo not drawn),-64.9%
8,CCC(=O)c1cn(Cc2ccc(C#N)cc2)c2ccccc12,-71.8%
9,Cc1cc(Cl)c(S(=O)(=O)NCC2CCCO2)cc1OCC(N)=O (stereo not drawn),4.47%
10,O=C(Nc1ccc2c(c1)OCO2)C1CCN(C(=O)c2ccc(Br)cc2)CC1,-70.5%
11,Cc1c(C(=O)N2CCN(Cc3ccc4c(c3)OCO4)CC2)sc2ncnc(N3CCN(c4ccccc4)CC3)c12,7.82%
12,COCCN1Cc2cccc(C(=O)Nc3ccc4c(c3)OCCO4)c2C1=O,-5.24%
13,CCn1c(SCC(=O)Nc2nc(C)cs2)nnc1-c1ccco1,-50.8%
14,Cc1cc(O)c(C=O)c2c1C(=O)Oc1c(CO)c(O)c3c(c1O2)C(O)OC3=O (stereo not drawn),0.355%
15,O=C(COc1ccc(Br)cc1Br)NC(=S)N1CCCc2ccccc21,-2.7%
16,COc1cccc(NC(=O)c2cc([N+](=O)[O-])ccc2NCc2cccnc2)c1,-44%
17,Cc1ccc(CNC(=O)CSc2ccsc2[N+](=O)[O-])cc1,-4.87%
18,CCN(CC(=O)Nc1ccc2c(c1)OCCO2)S(=O)(=O)c1cccs1,-4.54%
19,C=CCn1c(=O)/c(=C/c2ccc(Cl)cc2)s/c1=C(/C#N)c1nnc2n1CCCCC2,-43%
20,Cc1ccc2c(c1)N(C)/C(=C/c1cccc[n+]1CCO)S2.[I-],-9.09%
21,CCOP(=S)(OCC)Oc1cc(C)oc(=O)c1Cl,19.6%

row,SMILES,"hERG current change (%, negative = inhibition) at 10uM"
1,Cc1cc(C)c(C)c(OCCNCc2ccccc2)c1.O=C(O)C(=O)O,-5.47%
2,NC(=O)[C@@H]1CC2(CC(c3cccc(NC(=O)COc4ccc(Cl)cc4)c3)=NO2)CN1C(=O)COc1ccc(Cl)cc1 (stereo partly drawn),-29.4%
3,COc1ccc(C2CC(c3ccccc3)=NN2C(=O)CN2CCN(Cc3ccccc3)CC2)cc1 (stereo not drawn),-31.2%
4,COC(=O)c1ccc(N2CCN(C)CC2)c([N+](=O)[O-])c1,-63.4%
5,COc1ccc(OCc2cc(C(=O)N(C)CC3CCCCO3)no2)c(Cl)c1 (stereo not drawn),-17.4%
6,CCOC(=O)C(C)Oc1ccc2c(-c3cccc([N+](=O)[O-])c3)cc(=O)oc2c1 (stereo not drawn),-62.4%
7,O=C(NC(=S)N1CCN(C/C=C/c2ccccc2)CC1)c1ccc(F)cc1,-43.7%
8,COc1ccc(OCC(O)Cn2c(=N)n(Cc3ccccc3)c3ccccc32)cc1.Cl (stereo not drawn),-73.5%
9,Cl.Clc1ccccc1CNCc1ccncc1,-0.497%
10,COC(=O)c1sccc1NC(=S)NCc1ccc(Cl)cc1,9.11%
11,CN(CC(O)COCc1ccccc1F)C1CCCCC1 (stereo not drawn),-14.6%
12,CSc1ncccc1C(=O)OCC(=O)N1CC(=O)Nc2ccccc21,8.21%
13,Cc1cc(C)nc(N2CCC(C(=O)NNC(=O)Cc3ccccc3)CC2)n1,8.85%
14,CC(C)(CO)NC(=O)C(Cc1ccccc1)N1C(=O)c2ccccc2C1=O (stereo not drawn),17%
15,COc1ccc(OC)c(CCNC(=O)c2ccc(CS(=O)Cc3ccc(Cl)cc3)o2)c1 (stereo not drawn),-31%
16,Cc1cccc(NC(=O)NNS(=O)(=O)c2ccc(F)cc2)c1,-1.81%
17,CCOC(=O)c1cc(-c2ccccc2)n(CCC(=O)NC(C)CC)c1C (stereo not drawn),-12.5%
18,C=CCc1c(C)nc(C)nc1N/N=C/c1ccccc1,-19.2%
19,CC1CCC(NC(=O)CN2CCC(n3nnc4cc(F)ccc43)CC2)CC1 (stereo not drawn),-58.4%
20,COc1ccccc1C(=O)C1CCCN(C(=O)c2cc(C(C)C)no2)C1 (stereo not drawn),-5.26%
21,Cc1ccc(S(=O)(=O)N2CCN(c3ncnc4c3cnn4-c3ccccc3)CC2)cc1,14.3%

row,SMILES,"hERG current change (%, negative = inhibition) at 10uM"
1,COc1ccc(C)cc1NC(=O)CSc1nnc(-c2ccccn2)n1Cc1ccco1,-15.8%
2,CCN1CCN(S(=O)(=O)c2ccc(Oc3ccccc3OC)cc2)CC1,-15%
3,O=C1C=C(c2ccc3[nH]ccc3c2)CCC1,16.3%
4,COc1ccc(CNC(=O)Cc2nn(C)c(=O)c3ccccc23)cc1,-14.2%
5,C=CCNC(=O)C1CC2Cn3c(nc4cc(C)c(C)cc43)C2N1C (stereo not drawn),-7.6%
6,O=c1[nH]c2ccccc2cc1CN(Cc1cccnc1)S(=O)(=O)c1ccc(Cl)cc1,-56.2%
7,Cn1c(=O)c2c(n(C)c1=O)=NC1(CCCCC1)ON=2,-15.4%
8,COCCCNCC1C(Oc2ccc(Cl)cc2)C(=O)N1c1ccccc1C (stereo not drawn),-8.54%
9,Cl.Clc1ccc(COc2ccccc2CNCc2cccnc2)cc1,-31.1%
10,CC(C)NC[C@H](O)COc1ccc(CC(N)=O)cc1,12.8%
11,CCN(CC)CCCNc1nc(-c2ccccc2)nc2ccccc12.Cl,-61.4%
12,CCCCn1nc(C(=O)NCc2ccccc2CN2CCCC2)c2ccccc2c1=O,-64.6%
13,COc1ccc(OC)c(C(=O)c2coc3ccc(O)c(CN(C)C)c23)c1.Cl,-12.7%
14,Cc1cc(Cl)ccc1OC(C)C(=O)NN1C(=O)c2ccccc2C1=O (stereo not drawn),20.9%
15,CC(C)C(=O)N1CCN(c2ccccc2NC(=S)NC(=O)Cc2ccccc2)CC1,-4.92%
16,COC(=O)c1cc2c(ccn2-c2ccc(F)cc2)n1CC(=O)C(C)(C)C,14.3%
17,CSCc1ccc(C(=O)NC(C)c2ccc(-n3ccnc3)cc2)cc1 (stereo not drawn),-56%
18,O=C(CC1C(=O)NCCN1Cc1ccc(F)c(F)c1)NCCCn1ccnc1 (stereo not drawn),19%
19,OCCCc1nc2n(n1)C(c1cccs1)C=C(c1ccccc1)N2 (stereo not drawn),-38.5%
20,COc1ccc(CCN(C)CC(O)c2ccccc2)cc1OC.O=C(O)C(=O)O (stereo not drawn),-32.2%
21,Cc1ncc(CN2CCCC(C(=O)c3sccc3C)C2)s1 (stereo not drawn),24.7%
